According to paper PMC4336329 (PLoS ONE, 2015):
The whole screen tested about 310,000 compounds, of which about 14,000 (4.5%) showed an effect of 50% or more. The effect is printed as a negative number. The full list was thinned out, with strong results kept by preference.

Biological target: human ether-à-go-go-related gene (hERG) potassium channel (human, UniProt Q12809)
Assay: primary screen, population patch clamp on CHO cells stably expressing hERG; higher = less effect of the substance
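Note: peak tail current of the secondary pulse compared with the same well before compound.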

Chain of human ether-à-go-go-related gene (hERG) potassium channel (Q12809 whole entry, looked up): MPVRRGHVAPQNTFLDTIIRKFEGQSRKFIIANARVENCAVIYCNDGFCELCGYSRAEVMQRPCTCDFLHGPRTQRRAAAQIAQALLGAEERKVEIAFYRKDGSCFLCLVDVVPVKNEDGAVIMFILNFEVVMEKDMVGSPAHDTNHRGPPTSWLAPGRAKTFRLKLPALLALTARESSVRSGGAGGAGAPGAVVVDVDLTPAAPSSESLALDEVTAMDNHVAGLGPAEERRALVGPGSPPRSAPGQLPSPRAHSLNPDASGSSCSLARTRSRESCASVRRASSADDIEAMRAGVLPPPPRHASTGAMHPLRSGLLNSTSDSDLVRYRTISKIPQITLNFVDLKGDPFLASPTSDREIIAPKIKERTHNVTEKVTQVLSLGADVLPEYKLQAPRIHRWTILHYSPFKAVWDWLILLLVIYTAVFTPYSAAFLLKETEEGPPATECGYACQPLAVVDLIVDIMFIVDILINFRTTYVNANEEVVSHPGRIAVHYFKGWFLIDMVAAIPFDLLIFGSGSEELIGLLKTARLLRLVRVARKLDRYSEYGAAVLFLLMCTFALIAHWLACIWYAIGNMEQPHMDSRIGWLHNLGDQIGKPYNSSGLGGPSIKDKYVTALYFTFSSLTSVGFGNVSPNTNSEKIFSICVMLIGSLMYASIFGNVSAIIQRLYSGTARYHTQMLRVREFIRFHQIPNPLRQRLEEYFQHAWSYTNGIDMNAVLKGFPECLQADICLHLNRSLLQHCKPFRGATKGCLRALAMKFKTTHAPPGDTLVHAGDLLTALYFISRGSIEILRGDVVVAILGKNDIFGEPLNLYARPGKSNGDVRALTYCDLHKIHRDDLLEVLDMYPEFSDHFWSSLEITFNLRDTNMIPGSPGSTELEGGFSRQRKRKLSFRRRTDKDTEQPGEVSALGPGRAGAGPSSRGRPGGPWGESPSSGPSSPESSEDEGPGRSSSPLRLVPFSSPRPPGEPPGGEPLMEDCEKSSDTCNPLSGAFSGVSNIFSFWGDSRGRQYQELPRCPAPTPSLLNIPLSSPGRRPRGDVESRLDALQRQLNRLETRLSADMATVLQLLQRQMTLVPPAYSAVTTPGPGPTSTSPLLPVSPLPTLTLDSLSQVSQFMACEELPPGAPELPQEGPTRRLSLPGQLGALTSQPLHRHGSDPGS

SMILES	hERG current change (%, negative = inhibition) at 10uM [%]
COC(=O)c1ccc(CSc2nnc(NC(C)C)s2)o1	29.8
CCN(CC)c1ccc(CNc2nc3ccccc3n2C(C)C)cc1	1.88
N#Cc1ccsc1NC(=O)COC(=O)c1cc(Br)ccc1O	-22.2
Cc1ccc(Cl)cc1NC(=O)c1ccccc1OCC(=O)N1CCOCC1	-63.6
CCCN(CCC)CCCNC(=O)CC(C(=O)N1CCc2ccccc21)n1ccnc1 (stereo not shown)	-0.225
COc1ccccc1CCN1CCCC(CN(C)C(=O)c2ccco2)C1 (stereo not shown)	-68.9
COc1ccc(CCNC(=O)CCCn2c(SCC#N)nc3ccccc3c2=O)cc1OC	-12.7
CC1=CC=CC2=N/C(=N\S(=O)(=O)c3ccc(F)cc3F)c3ccccc3CN12	-20.3
Cc1onc(-c2ccccc2Cl)c1C(=O)N1CCN(C(=O)c2ccco2)CC1	-16
CCOc1ccc(NC(=O)N2CC=C(n3c(=O)[nH]c4ccccc43)CC2)cc1	-8.9
COc1cc2c(-c3ccc(O)cc3)nc3c(c(C)nn3-c3ccccc3)c2cc1OC	11.5
CCCS(=O)(=O)N1CCCC(C(=O)N2CCC3(CC2)OCCO3)C1 (stereo not shown)	15.7
O=C(NCc1ccc(F)cc1)C1CCN(C(=O)NCc2ccccc2)CC1	6.31
COc1ccc(C(=O)NCc2nnc(SCC(=O)Nc3cccc(F)c3)o2)cc1	-1.96
O=C(Nc1ccc2c(c1)OCCO2)c1ccc(S(=O)(=O)N2CCCCC2)cc1	4.38
CC(=O)Nc1ccc(S(=O)(=O)N2CCN(S(=O)(=O)N3CCCCCC3)CC2)cc1	8.41
CNC(=O)COc1ccc2oc3c(c2c1)CCCC3	9.14
O=C(Nc1cccc(-c2cn3ccccc3n2)c1)c1cccc(Cl)c1	4.75
Cc1ccc(CC(=O)Nc2ccc(S(=O)(=O)Nc3ncccn3)cc2)cc1	19.9
CCN(CC)CCCNC(=O)c1cn(-c2cccc(OC)c2)c(=O)c2ccccc12	-68.5
CS(=O)(=O)N(CC(=O)N1CCN(Cc2ccccc2)CC1)c1cccc([N+](=O)[O-])c1	-75.5
Cc1ccc2[nH]c(=O)c(CN(CCO)C(=O)N(C)C)cc2c1	5.5

SMILES	hERG current change (%, negative = inhibition) at 10uM [%]
COc1ccc(C(=O)C2CCCN(C(=O)c3noc4c3CCCC4)C2)cc1F (stereo not shown)	-39.9
COc1ccc(S(=O)(=O)N2CCN(CC(=O)Nc3ccc(F)c(F)c3)CC2)cc1	-66.4
NC(=O)c1ccc(NC(=O)CSc2nnc(-c3ccncc3)n2Cc2ccco2)cc1	2.42
O=C(Nc1c2c(nn1-c1ccccc1)CS(=O)C2)c1ccc(Br)o1 (stereo not shown)	1.07
O=C(NCc1cccnc1)c1ccc(NC(=O)c2ccc([N+](=O)[O-])cc2)cc1	9.09
COc1ccc(CCNS(=O)(=O)c2ccc(-n3cnnn3)cc2)cc1OC	-26
Cc1cc(C)nc(N2CCN(C(=O)CCC(=O)Nc3nnc(CC(C)C)s3)CC2)n1	-6.7
Cc1ccc(C(=O)Nc2ccc(S(=O)(=O)N3CCN(C)CC3)cc2)o1	5.28
O=C(CN1CCN(C(=O)C2CCCO2)CC1)Nc1cc(Cl)ccc1Cl (stereo not shown)	-61.9
CN1CCN(Cc2cc(Cl)c3cccnc3c2OC(=O)c2cccs2)CC1	-53.3
Cn1ncnc2c(=O)n(C)c(=O)nc1-2	-2.67
COc1cc(Cl)c(CN2CCC(CCC(=O)NC3CC3)CC2)cc1OC	-66.2
CCCC(C)c1nnc(NC(=O)C2CC(=O)N(CCc3ccc(F)cc3)C2)s1 (stereo not shown)	-30.1
CCCCOc1ccc(C(=O)Nc2cc(C)c(OCC(=O)N3CCOCC3)c(C)c2)cc1	-24.8
Cc1cc(C)cc(NC(=O)N2CCC(NC(=O)c3ccccc3C)CC2)c1	5.74
COc1cc(Br)c(CC(=O)NC2CC2)cc1OC	17.8
COc1ccccc1N1CCN(C(=O)CN2C(=O)c3cccc4cccc(c34)C2=O)CC1	16.9
CCc1nnc(NS(=O)(=O)c2ccc(N=Cc3c(C)[nH]n(-c4cccc(Cl)c4)c3=O)cc2)s1	10.4
CC(C)CCN1CCN(C/C=C/c2ccco2)CC1CCO (stereo not shown)	-57.1
CCN1C(=NCCCCO)N[C@@H](c2cccc(F)c2)C(C(=O)OC)=C1C	6.82
CCN(CC)c1ccc(CNc2nc3ccccc3n2CC)cc1	-23.5
O=C(COc1ccc(Cl)cc1)Nc1cccc(-c2ccc(N3CCOCC3)nn2)c1	0.684

SMILES	hERG current change (%, negative = inhibition) at 10uM [%]
COc1ccc2c(C)c(C)c(=O)oc2c1OC	3.4
COc1cccc(-c2nn(-c3ccccc3)cc2/C=C(\C#N)C(=O)NCCCn2ccnc2)c1	-38.8
CC1(C)CCC(=O)C=C1Nc1ccc(F)c(Cl)c1	7.56
COc1ccc(OC)c(C2=Nn3c(nnc3-c3cc(OC)c(OC)c(OC)c3)SC2)c1	-21
COCCn1c(-c2ccc(OC)c(OC)c2)nc2ccccc21	-21.6
O=C(c1cccc([N+](=O)[O-])c1)N1CCN(c2ncccn2)CC1	-8.55
CCOc1ccc(CCNC(=O)CSc2cc(=O)n(C)c3ccc(Cl)cc23)cc1OCC	-21.4
O=C(CN1CCC(C(=O)c2ccc(Cl)cc2)CC1)Nc1ccc2c(c1)OCCO2	-44.9
COc1ccc(N(C(=O)/C=C/c2ccc(OC)c(OC)c2)C2=CC3CCC(C2)N3C)cc1.Cl (stereo not shown)	-69.6
CCOC(=O)C1CCN(C2=NC(=O)/C(=C/c3ccc(O)cc3)S2)CC1	-67.1
CCN1CCCC1CNC(=O)C(=O)NC1CC1 (stereo not shown)	10.3
COCCn1nnnc1C(c1cccs1)N1CCN(c2nc3ccccc3s2)CC1 (stereo not shown)	-25.3
Cc1ccc(-c2nnc(N3CCN(C(=O)CSc4ncn[nH]4)CC3)c3ccccc23)cc1	-32.6
COc1cc(C(=O)N2CCN(C(=O)C(Cc3cc(C)ccc3C)NC(C)=O)CC2)cc(OC)c1OC (stereo not shown)	-14.4
O=C(N/N=C/c1cc(Br)c(O)c(Br)c1O)c1ccc2c(c1)OCCO2	-26.9
CC(=O)Nc1ccc(NC(=O)C2CCCN(S(=O)(=O)c3ccc(-n4cnnn4)cc3)C2)cc1 (stereo not shown)	0.72
O=C(C(=O)N1CCN(C(=O)c2ccco2)CC1)c1c[nH]c2ccccc12	-2.67
CCN1C(=NCCOC)N[C@@H](c2cccc(F)c2)C(C(=O)OC)=C1C	-14.3
COc1ccc(N2C(=O)CN=C2Nc2nc(C)cc(C)n2)cc1OC	-4.68
CSc1ccccc1OCc1cc(C(=O)NCc2csc(C(C)C)n2)no1	-9.57
CCCCc1nnc(NC(=O)C2CCN(c3ncnc4sc(C)c(C)c34)CC2)s1	16.6
COc1ccc(/C=N\NC(=O)c2ccc(=O)[nH]n2)cc1O	18.4

SMILES	hERG current change (%, negative = inhibition) at 10uM [%]
COc1ccc(CN2C3CCCC2CC(NC(=O)Nc2cccc(C)c2)C3)cc1 (stereo not shown)	-75.3
CCOC(=O)C1CCCN(c2nc3ccccc3nc2C(C#N)C(=O)OC(C)C)C1 (stereo not shown)	8.39
CCOC(=O)N1CCN(C(=O)CCN2C(=O)COc3ccccc32)CC1	0.87
Cn1c(=O)c2c(SCC(N)=O)nc(CC(C)(C)C)nc2n(C)c1=O	-10.5
CCOc1ccc(C)cc1S(=O)(=O)Nc1ccc(Cl)cn1	-3.98
Cc1nc2ccccc2c(=O)n1-c1cc(F)ccc1F	8.31
CC1(C)CC(=O)CC2(C1)NCC(c1ccccc1)c1c2[nH]c2ccccc12.Cl (stereo not shown)	-85.8
CCCCNC(=O)C1CCN(S(=O)(=O)c2ccc3c(c2)CC(C)N3C(=O)C2CC2)CC1 (stereo not shown)	1.16
COCc1nc2ccccc2n1Cc1cccc(C)c1	-12.8
COc1ccc(/C=N/NC(=O)c2ccccc2OCc2ccccc2)c(OC)c1	-53.8
O=C(Cc1ccccc1)N1CCN(C(=O)c2ccc([N+](=O)[O-])cc2)CC1	-51
Cc1oc2c(c(C)cc3oc(=O)c(CC(=O)N[C@H](C(=O)O)C(C)C)c(C)c32)c1C	15.2
COC(=O)Nc1nn(-c2ccc(C)cc2)c(=O)c(C#N)c1C	11.2
COC(=O)Nc1ccc(OC)c(OC)c1	4.01
CC(=O)NCc1ccc(C(=O)CCl)s1	-7.15
CC(CNC(=O)c1ccccc1[N+](=O)[O-])NC(=O)c1ccccc1[N+](=O)[O-] (stereo not shown)	1.57
CCCCn1c2c(c(=O)n(C)c1=O)C(c1ccc(OC)cc1)N1CCCCCC1=N2 (stereo not shown)	-21.9
COC(=O)C(NNc1ccc(F)cc1)(NC(=O)c1ccccc1)C(F)(F)F (stereo not shown)	-3.67
CCN(c1ccccc1)S(=O)(=O)c1ccc(Cl)c(C(=O)N(CC2CCCO2)C2CCS(=O)(=O)C2)c1 (stereo not shown)	-5.04
